# Data from PubChem BioAssay AID1359 (The Scripps Research Institute Molecular Screening Center, 2008).
# Hit rate of the full screen: of about 220,000 compounds, about 970 (0.44%) were called active. The list comes from a sample in which actives are over-represented; it also holds similar structures and randomly drawn compounds. Values without a mark were called inactive. Rule as the data show it: active = activation above about 27%; inactive = the rest.
# Target: Neuropeptide Y receptor type 2 (Homo sapiens) (UniProt P49146)
# Experiment: human Y2 receptor positive modulation or activation – cell-based, primary screen (AID 1359);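 also: cells stimulated with NPY near EC25 plus isoproterenol at EC100; 0% = vehicle plus submaximal agonist and 100% = vehicle plus saturating agonist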
# Conditions: cells expressing NPY-Y2, potentiator/agonist read-out; at 3.6 µM; stronger effect = higher value
# Sequence of Neuropeptide Y receptor type 2 (Homo sapiens) (P49146 whole entry, looked up): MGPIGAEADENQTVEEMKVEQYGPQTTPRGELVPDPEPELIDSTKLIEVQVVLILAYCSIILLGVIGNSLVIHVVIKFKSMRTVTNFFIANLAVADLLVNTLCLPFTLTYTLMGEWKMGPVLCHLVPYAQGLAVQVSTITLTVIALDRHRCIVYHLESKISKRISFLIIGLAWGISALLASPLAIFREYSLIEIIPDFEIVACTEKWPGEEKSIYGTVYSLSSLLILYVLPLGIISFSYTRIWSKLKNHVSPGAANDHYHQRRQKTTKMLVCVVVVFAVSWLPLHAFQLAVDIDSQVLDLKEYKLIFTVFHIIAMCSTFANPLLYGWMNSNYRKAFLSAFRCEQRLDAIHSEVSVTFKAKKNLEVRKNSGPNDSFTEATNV
row,SMILES,activation
1,COC(=O)c1ccc(NC(=O)c2ccccc2NS(=O)(=O)c2ccccc2)cc1,34.4% (active)
2,COc1ccc2c(c1)C(SCC(=O)NCc1ccccc1)CC(C)(C)O2 (configuration not stated),15.7%
3,Cc1ccnc(NC(=O)C(C)N2C(=O)c3ccccc3C2=O)c1 (configuration not stated),-9.95%
4,Cc1ccccc1C(CC(=O)c1cccs1)C(C#N)C#N (configuration not stated),4.09%
5,CCOC(=O)CSc1nccc(N(C)C)c1C#N,-3.41%
6,O=C(COC(=O)c1ccc[nH]c1=O)Nc1ccc2c(c1)OC(F)(F)O2,-11.7%
7,CC(C)NC(=O)NNc1c(Cl)cncc1Cl,-6.55%
8,CC(O)CNCCOc1cccc(Oc2ccccc2)c1 (configuration not stated),-22.6%
9,O=C(N1CCCCC1)N1CCN(C(=O)N2CCCCC2)CC1,-11.1%
10,Nc1c(-c2cccc(Cl)c2)cnn1-c1cccc([N+](=O)[O-])c1,43.3% (active)
11,COC(=O)c1ccccc1NC(=O)c1ccccc1NS(C)(=O)=O,-6.98%
12,O=C(CCC(=O)NNc1nc2ccccc2c2nc(-c3ccccc3)nn12)NCCCN1CCCC1=O,-1.14%
13,COc1ccc2[nH]c3ccc(OC)cc3c2c1,65.6% (active)
14,COc1ccc(N2C(=O)C(CC(=O)Nc3ccc(F)cc3)N(CCc3cccs3)C2=O)cc1 (configuration not stated),4.57%
15,CCO[C@H]1OC(C(=O)N2CCN(Cc3ccccc3)CC2)=C[C@@H](c2cn(C(C)=O)c3ccccc23)[C@@H]1CCCO,-8.85%
16,Cc1ccc(NC(=O)O/N=C/c2cccc([N+](=O)[O-])c2)cc1,-2.02%
17,COc1ccccc1OCCNC(=O)c1cc([N+](=O)[O-])cc([N+](=O)[O-])c1,-7.14%
18,COc1ccc(C(=O)C2CCCN(Cc3cccn3-c3ccccn3)C2)c(C)c1 (configuration not stated),89.8% (active)
19,O=C(Cn1nnc(N2CCCCC2)n1)c1ccc(Cl)c(Cl)c1,19%
20,OC(c1ccccc1)c1nccn1Cc1ccccc1 (configuration not stated),3.61%
21,COc1ccc(CC(=O)NCc2nnc(SCC(=O)Nc3ncc(C)s3)n2C)cc1,-1.91%
22,Cc1cc(C)c(NC(=O)c2oc3ccccc3c2COc2ccccc2)c(C)c1,-12.9%
23,CC1CN(/C=C/C(=O)C(F)(F)F)CC(C)O1 (configuration not stated),-5.05%

row,SMILES,activation
1,CN(CCO)Cc1csc2ccc(Br)cc12,-20.4%
2,Cc1nn(-c2ccc([N+](=O)[O-])cc2)c(N)c1-c1ccccc1,8.55%
3,CC(=O)c1c(-c2ccccc2)c2ccccc2[nH]c1=O,6.99%
4,CCc1c(C)sc(NC(=O)c2cccs2)c1C(N)=O,18%
5,O=C(Nc1sc2c(c1-c1nc3ccccc3[nH]1)CCCC2)C1CC1,30.3% (active)
6,O=C(Nc1nc2ccc([N+](=O)[O-])cc2s1)c1ccncc1,17.8%
7,O=C1CC(Sc2ncn[nH]2)C(=O)N1c1ccccc1 (configuration not stated),-10.2%
8,CC(=O)N1C(=O)/C(=C2\SC(=S)N(NC(=O)c3ccc(O)cc3)C2=O)c2ccccc21,-3.06%
9,O=C(CCn1nnc2ccccc2c1=O)N[C@@H](Cc1c[nH]c2ccccc12)C(=O)O,13.2%
10,COc1ccc(C2c3c(C)nn(-c4ccccc4)c3NC(=O)N2c2ccccc2)cc1 (configuration not stated),11.1%
11,COc1ccc(C(=O)C2CCCN(Cc3ccc4nonc4c3)C2)c(C)c1 (configuration not stated),-20.8%
12,CN(C)Cc1c(O)ccc2occ(C(O)c3ccccc3)c12 (configuration not stated),92.7% (active)
13,O=C(COC(=O)c1n[nH]c2ccccc12)NCc1ccccc1,-3.06%
14,Cc1cc(C(=O)N/N=C/c2ccc(O)c([N+](=O)[O-])c2)c(C)n1-c1ccc(F)cc1,3.14%
15,O=C(Nc1cccc(-c2nc3ccccc3[nH]2)c1)c1ccc(C(=O)Nc2cccc(-c3nc4ccccc4[nH]3)c2)cc1,0.29%
16,Cc1ccc(CNC(=O)Cn2c(=O)c3sccc3n(Cc3cccc([N+](=O)[O-])c3)c2=O)cc1,5.29%
17,O=C(c1ccc2c(c1)OCO2)N1CCOCC1,7.94%
18,CCOc1cc(/C=N/NC(=O)OC)ccc1OCCSc1ccc(Cl)cc1,3.6%
19,OC(COCc1ccco1)CN1CCN(c2ccccc2)CC1 (configuration not stated),-8.6%
20,Cc1ccc(CCNC(=O)C2CCN(S(=O)(=O)N3CCCC3)CC2)cc1,104% (active)
21,CC(=O)c1cccc(NC(=O)Nc2ccc(C)cc2)c1,6.31%
22,COc1cccc2sc(N(CCCN(C)C)C(=O)C(c3ccccc3)c3ccccc3)nc12,95.6% (active)
23,CN(C)c1ccc(CNC23CN4CN(CN(C4)C2)C3)cc1,8.96%

row,SMILES,activation
1,C#CCOCCOCCOCCNc1nc(N2CCN(C(=O)[C@H](CCCCN)n3cc([C@@H](N)C(C)CC)nn3)CC2)nc(N2CCN(C(=O)[C@H](Cc3ccc(O)cc3)n3cc([C@@H](N)C(C)CC)nn3)CC2)n1 (some centres not stated),104% (active)
2,O=C(NCCc1ccccn1)c1cc(-c2ccc(Cl)cc2)nc2ccccc12,-15.9%
3,CCOc1ccc(C(=O)NC2CCN(CC(=O)NCc3cccs3)CC2)cc1,13.5%
4,COC(=O)c1ccc(CSc2nncn2N)cc1,2.75%
5,C/C(=N\NC(=O)C(N)=O)c1ccc2c(c1)OCCO2,-7.65%
6,O=C(CC(O)(C(F)(F)F)C(F)(F)F)Nc1ccc(Cl)c(Cl)c1,52.9% (active)
7,Cc1ccc(Nc2nc(CSc3nnc(-c4ccncc4)n3-c3ccccc3C)cs2)cc1,2.6%
8,O=[N+]([O-])c1ccc(N2CCN(CC(O)COc3ccccc3)CC2)cc1 (configuration not stated),-7.01%
9,O=C1CCCC(O)=C1N=Nc1ccc(S(=O)(=O)N2CCOCC2)cc1,4.38%
10,OCCNCc1cccc(OCc2ccccc2Cl)c1,-2.33%
11,CCCCOc1ccc(-c2ncc(C(=O)OCC)c(N)n2)cc1,-4.83%
12,CC(=O)C1C(c2ccc(Cl)cc2)NC(=O)NC1(O)C(F)(F)F (configuration not stated),-6.52%
13,CCS(=O)(=O)N1CCCC(C(=O)NCc2ccc(C)cc2)C1 (configuration not stated),13%
14,CC1(C)CC(=O)C(N=Nc2c(F)cccc2F)=C(O)C1,19.3%
15,COc1ccc(C(C[N+](=O)[O-])n2nc(C)cc2C)cc1 (configuration not stated),12.3%
16,CN(C)CCCSc1ccccc1NC(=O)/C=C/c1ccccc1,-11.2%
17,Cc1c(S(=O)(=O)NCc2ccccc2)c(=O)n(C)c(=O)n1C,-20.2%
18,Cc1noc(COc2ccccc2OCc2onc(C)c2Cl)c1Cl,0.6%
19,Cc1nccn1CC(=O)N/N=C/c1ccc(O)c(O)c1,-13.1%
20,Cc1nn(-c2ccccc2)c(C)c1/C=C/C(=O)OC(C)C(N)=O (configuration not stated),-0.33%
21,COc1cc(NC(=O)c2ccccc2NS(=O)(=O)c2ccc(Cl)s2)cc(OC)c1,44% (active)
22,O=C(NC(Cc1c[nH]c2ccccc12)C(=O)N/N=C/c1ccc(Br)cc1)c1cccs1 (configuration not stated),17.2%
23,CC(C)(O)C#Cc1ccc(C(=O)N2CCC(C(N)=O)(N3CCCCC3)CC2)cc1,14.8%

row,SMILES,activation
1,CN(C)CCNC(CC(=O)Nc1ccc(Cl)c(Cl)c1)C(=O)O (configuration not stated),4.29%
2,Cc1ccc(S(=O)(=O)N2CCN(C(=O)COC(=O)c3c(C)noc3C)CC2)c(C)c1,-1.02%
3,CCSc1nnc(NC(=O)c2ccc(C)cc2)s1,31.6% (active)
4,C/C(=N/NC(=O)c1ccn(C)n1)c1ccncc1,9.5%
5,O=C(NCc1ccccc1)c1ccc(S(=O)(=O)Nc2cccc(C(F)(F)F)c2)cc1,47.4% (active)
6,CC(C)(C)OC(=O)N/N=C/c1ccc(C(=O)O)cc1,10%
7,COc1cccc(CNn2cn[nH]c2=S)c1OCc1ccccc1,2.42%
8,COc1ccc(NC(=O)c2cn(-c3ccccc3)nc2SC)cc1,-16%
9,O=C(NC(=S)Nc1cccc2c(O)cccc12)c1cccc(Br)c1,-15.3%
10,C[n+]1ccc(/C=C/c2c[nH]c3ccccc23)cc1,3.07%
11,COc1cccc(NC(=S)NC(=O)c2c(Cl)c(C)nn2C)c1,-1.69%
12,CCCCc1cc2c(s1)CCCC/C2=N/O,5.62%
13,CCC(=O)c1ccc(N2CCN(C(=O)c3cc([N+](=O)[O-])ccc3F)CC2)c(F)c1,-2.53%
14,CCCC1OC23CCCCC2C(C#N)(C#N)C1(C#N)C(=N)O3 (configuration not stated),7.5%
15,COc1ccc(/C(C)=N/Nc2cc(C(F)(F)F)ccc2Cl)c(OC)c1,-10.5%
16,CCOC(=O)Cc1cc(=O)[nH]c(/N=C(\N)Nc2ccc(OC)cc2)n1,-5.89%
17,CCC(=O)N1CCC(C(N)=O)(N2CCCCC2)CC1,-10.4%
18,CCSc1nnc(NC(=O)Cc2ccccc2OC)s1,-5.68%
19,COC(=O)c1ccc(NC(=O)Nc2ccc(C)cc2)cc1,99.2% (active)
20,CC(C)COP(=O)(c1ccc(N(C)C)cc1)C(Nc1ccccc1)c1cccnc1 (configuration not stated),4.54%
21,Cc1cccn2c(CN(C)C3CCCc4ccccc43)c(C(=O)N3CCOCC3)nc12 (configuration not stated),-13.5%
22,COc1ccc(C)cc1NC(=O)Nc1ccccc1SC,-22.3%
23,CN(Cc1ccccc1)C(=O)CCNC(=O)Cn1cnc2ccccc2c1=O,54.9% (active)
